According to PubChem BioAssay (NCI):
This is part of a sample that, as a whole, favours compounds with a hit. Of some 83,000 tested, about 20% had one in any assay.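 Note: values are percent growth. 100 is the growth of untreated cells, values between 100 and 0 indicate rising inhibition; between -100 and 0 indicates cell death.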 Values without a mark were called inactive. The source made the active and inactive calls. How the source made its calls: active means growth percent below 10; inactive means the rest.

How the values were obtained:
Test in all cases: NCI-60 one-dose screen, 48 h (100 = growth as untreated, 0 = no growth, -100 = all killed)
Details in all cases: 10 µM unless noted
[1] = test system: HCT-15 colon
[2] = test system: HT29 colon
[3] = test system: SNB-75 CNS
[4] = test system: SNB-19 CNS
[5] = test system: U251 CNS
[6] = test system: SK-MEL-5 melanoma
[7] = test system: UACC-62 melanoma
[8] = test system: LOX IMVI melanoma
[9] = test system: SK-MEL-28 melanoma
[10] = test system: SK-MEL-2 melanoma
[11] = test system: EKVX NSCLC
[12] = test system: SN12C renal
[13] = test system: UO-31 renal
[14] = test system: TK-10 renal
[15] = test system: ACHN renal
[16] = test system: CAKI-1 renal
[17] = test system: A498 renal
[18] = test system: MOLT-4 leukemia
[19] = test system: CCRF-CEM leukemia

| SMILES | growth [1] [%] | growth [2] | growth [3] | growth [4] [%] | growth [5] [%] | growth [6] [%] | growth [7] [%] | growth [8] | growth [9] | growth [10] [%] | growth [11] [%] | growth [12] [%] | growth [13] | growth [14] | growth [15] | growth [16] | growth [17] [%] | growth [18] [%] | growth [19] |
| --- | --- | --- | --- | --- | --- | --- | --- | --- | --- | --- | --- | --- | --- | --- | --- | --- | --- | --- | --- |
| CC1=CC(C)(C)Nc2ccc(Cc3ccc4c(c3)C(C)=CC(C)(C)N4)cc21 | 101 | 103% | 86.3% | 93.4 | 93.5 | 92.8 | 84.1 | 88.7% | 104% | 90.6 | 81.4 | 97.1 | 77.8% | 112% | 93.8% | 73.6% | 109 | 82.9 |  |
| O=C1c2ccccc2C(=O)c2c1ccc1[nH]c(-c3cccs3)nc21 | 89.8 | 107% | 98.9% | 100 | 72.7 | 85 | 85.5 | 79.2% | 127% | 107 | 71.7 | 73.4 | 58.6% | 87.3% | 66.5% | 82% | 96.5 | 70.1 | 88.4% |
| O=C(N(c1ccccc1)c1ccccc1)n1ccc2nc(Cl)nc(Cl)c21 | 45.1 | 24.6% | 38.3% | 58.5 | 59.6 | 64.9 | 51.9 | 72.1% | 80.4% | 58.6 | 63.3 | 53.8 | 57.1% | 73.7% | 65.2% | 53.4% | 81 | 37.1 | 16% |
| O=C1CC[C@H](c2ccc(O)c3c2C(=O)[C@@H]2O[C@@H]2C3=O)c2cccc(O)c21 | 42.5 | -17.2% (active) | 81.3% | 92 | 78.7 | 92.6 | 39.4 | -62.6% (active) | -7.72% (active) | 69.5 | 102 | 54.6 | -77.4% (active) | 3.89% (active) | -42% (active) | 2.61% (active) | 85 | 45.1 | -2.85% (active) |
| O=C(O)c1ccc(NC(=O)c2ccc(-c3cccc([N+](=O)[O-])c3)o2)cc1 | 99.2 | 104% | 88% | 92 | 96.8 | 101 | 98.4 | 95.3% | 107% | 102 | 93.6 | 93.2 | 77.8% | 102% | 104% | 88% | 110 | 109 | 106% |
| Cc1ccc(OC(=O)c2ccc(Cl)cc2)cc1 | 102 | 89.2% | 77.1% | 103 | 102 | 103 | 94.7 | 99.3% | 106% | 103 | 99.1 | 95.9 | 102% | 98.2% | 95.6% | 81.8% | 114 | 113 | 55.9% |
| CCn1c(O)c(/C=N/NC(=O)C(C)c2ccc(CC(C)C)cc2)sc1=S (configuration not stated) | 17.6 | 10.1% | -2% (active) | 37.5 | 15.6 | 17 | 46 | 27.1% | 69.6% | 40.3 | 41.1 | 38 | 23.6% | 56.5% | 34.6% | 35.1% | 17.2 | 18.4 | 12.9% |
